This passage reports binding signal results from article PMC7862700, “An all-to-all approach to the identification of sequence-specific readers for epigenetic DNA modifications on cytosine”.

Holding throughout (experiment): DAPPL (digital affinity profiling via proximity ligation, sequencing); 10 mM Tris-HCl pH 7.5, 50 mM NaCl, 1 mM DTT, 4% glycerol, room temperature, 30 min; GST-TFs on glutathione beads, 16-mer random dsDNA library, 0.1% formaldehyde crosslink after washing; high values mean tight binding
Holding throughout (settings): protein: recombinant; tags: N-terminal GST; dsDNA, one strand shown

The target of one assay is T1, ELK1 (Homo sapiens, UniProt P19419 1-428).
T1 sequence: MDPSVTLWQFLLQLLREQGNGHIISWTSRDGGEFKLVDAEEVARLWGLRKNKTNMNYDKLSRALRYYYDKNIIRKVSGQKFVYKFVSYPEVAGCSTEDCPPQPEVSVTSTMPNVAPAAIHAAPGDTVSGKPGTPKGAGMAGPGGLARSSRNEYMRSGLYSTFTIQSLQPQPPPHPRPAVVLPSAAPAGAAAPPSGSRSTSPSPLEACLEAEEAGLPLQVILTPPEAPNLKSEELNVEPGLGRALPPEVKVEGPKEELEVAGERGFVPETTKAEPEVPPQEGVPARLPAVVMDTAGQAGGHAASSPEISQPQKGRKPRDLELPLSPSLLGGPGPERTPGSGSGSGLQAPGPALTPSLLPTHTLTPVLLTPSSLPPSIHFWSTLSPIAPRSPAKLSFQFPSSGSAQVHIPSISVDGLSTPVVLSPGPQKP
The gist of the method:
(§1)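 GST fusions of human transcription factors were expressed in yeast and captured with glutathione beads. Once given DNA barcodes and pooled alongside a tag-only sample, they were incubated for 30 min at room temperature with 200 nmole of a random double-stranded 16-mer DNA library in Tris/NaCl/DTT/glycerol buffer, then washed, crosslinked (0.1% formaldehyde), proximity-ligated, PCR-amplified and sequenced on an Illumina NextSeq500. The binding signal of each hexamer is its read frequency for a factor divided by its frequency for the tag-only sample.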

For another assay, the target named is T2, GABPA (Homo sapiens, UniProt Q06546 1-454).
T2 sequence: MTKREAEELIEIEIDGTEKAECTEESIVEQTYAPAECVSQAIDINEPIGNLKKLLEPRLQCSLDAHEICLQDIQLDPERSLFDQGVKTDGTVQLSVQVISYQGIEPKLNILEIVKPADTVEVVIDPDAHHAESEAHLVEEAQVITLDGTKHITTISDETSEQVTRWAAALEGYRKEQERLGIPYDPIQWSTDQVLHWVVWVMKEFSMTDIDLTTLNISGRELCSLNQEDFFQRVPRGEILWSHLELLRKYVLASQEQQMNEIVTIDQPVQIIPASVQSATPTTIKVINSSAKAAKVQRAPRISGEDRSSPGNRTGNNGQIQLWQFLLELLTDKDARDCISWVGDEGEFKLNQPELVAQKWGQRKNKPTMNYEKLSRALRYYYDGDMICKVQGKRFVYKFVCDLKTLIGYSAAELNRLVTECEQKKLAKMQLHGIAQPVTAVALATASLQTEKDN
In a few lines:
as §1

The next assay has as its target T3, ERG (Homo sapiens, UniProt P11308 1-479).
T3 sequence: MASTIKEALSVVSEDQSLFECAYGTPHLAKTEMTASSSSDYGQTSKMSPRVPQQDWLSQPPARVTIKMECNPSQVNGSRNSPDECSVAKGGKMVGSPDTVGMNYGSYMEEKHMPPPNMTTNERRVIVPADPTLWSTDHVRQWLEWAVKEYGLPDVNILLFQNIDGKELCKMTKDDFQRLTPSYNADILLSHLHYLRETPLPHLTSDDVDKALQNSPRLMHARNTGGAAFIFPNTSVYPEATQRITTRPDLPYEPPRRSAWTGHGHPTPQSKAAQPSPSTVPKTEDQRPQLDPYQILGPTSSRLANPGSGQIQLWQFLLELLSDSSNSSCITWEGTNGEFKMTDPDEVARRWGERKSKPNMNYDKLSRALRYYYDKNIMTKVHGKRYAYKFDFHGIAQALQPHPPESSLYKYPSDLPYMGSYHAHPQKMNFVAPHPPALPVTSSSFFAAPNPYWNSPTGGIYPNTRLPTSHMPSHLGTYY
The gist of the method:
as §1

The target in another assay is ELF1 (Homo sapiens, UniProt P32519 1-619). In a few lines:
as §1

The target in another assay is T4, EHF (Homo sapiens, UniProt Q9NZC4 1-300).
T4 sequence: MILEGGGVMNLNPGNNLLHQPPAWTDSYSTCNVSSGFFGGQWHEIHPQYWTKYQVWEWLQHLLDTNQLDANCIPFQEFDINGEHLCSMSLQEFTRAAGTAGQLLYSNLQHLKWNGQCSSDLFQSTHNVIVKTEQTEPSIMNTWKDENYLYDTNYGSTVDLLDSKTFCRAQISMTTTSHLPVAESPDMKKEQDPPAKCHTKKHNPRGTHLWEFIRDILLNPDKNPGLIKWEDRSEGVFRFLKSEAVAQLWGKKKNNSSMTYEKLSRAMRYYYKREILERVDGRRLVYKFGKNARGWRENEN
In a few lines: as §1

The target of a further assay is SPIB (Homo sapiens, UniProt Q01892 1-262). In a few lines: as §1
The next assay has as its target T5, FEV (Homo sapiens, UniProt Q99581 1-238).
T5 sequence: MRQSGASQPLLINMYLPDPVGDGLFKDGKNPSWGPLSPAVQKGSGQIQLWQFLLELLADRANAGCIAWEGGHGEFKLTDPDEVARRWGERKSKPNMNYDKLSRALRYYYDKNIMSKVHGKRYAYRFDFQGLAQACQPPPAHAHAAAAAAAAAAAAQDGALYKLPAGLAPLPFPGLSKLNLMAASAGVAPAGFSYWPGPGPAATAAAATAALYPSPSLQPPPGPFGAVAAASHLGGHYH
The gist of the method:
as §1

In another assay the target is ETV5 (Homo sapiens, UniProt P41161 1-510). In a few lines: as §1
The next assay has as its target ELF4 (Homo sapiens, UniProt Q99607 1-663). The gist of the method: as §1

Sequence of ELF4 (Q99607 whole entry): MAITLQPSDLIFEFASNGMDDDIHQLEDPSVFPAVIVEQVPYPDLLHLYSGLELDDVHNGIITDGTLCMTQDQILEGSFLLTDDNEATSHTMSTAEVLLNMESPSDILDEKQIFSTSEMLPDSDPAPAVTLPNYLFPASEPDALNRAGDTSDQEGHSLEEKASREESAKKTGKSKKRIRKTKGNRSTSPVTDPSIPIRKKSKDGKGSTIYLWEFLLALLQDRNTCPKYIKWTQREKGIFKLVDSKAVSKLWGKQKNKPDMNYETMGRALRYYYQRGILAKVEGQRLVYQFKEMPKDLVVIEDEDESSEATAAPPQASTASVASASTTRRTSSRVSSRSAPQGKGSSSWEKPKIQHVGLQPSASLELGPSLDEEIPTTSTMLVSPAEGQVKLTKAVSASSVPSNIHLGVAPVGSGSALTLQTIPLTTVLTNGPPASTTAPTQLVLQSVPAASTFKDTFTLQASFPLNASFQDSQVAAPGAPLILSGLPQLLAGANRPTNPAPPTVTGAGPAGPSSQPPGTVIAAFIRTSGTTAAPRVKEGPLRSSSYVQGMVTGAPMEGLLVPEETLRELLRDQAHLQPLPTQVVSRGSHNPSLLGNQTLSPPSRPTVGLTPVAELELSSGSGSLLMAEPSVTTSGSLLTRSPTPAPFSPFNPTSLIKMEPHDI
Sequence of SPIB (Q01892 whole entry): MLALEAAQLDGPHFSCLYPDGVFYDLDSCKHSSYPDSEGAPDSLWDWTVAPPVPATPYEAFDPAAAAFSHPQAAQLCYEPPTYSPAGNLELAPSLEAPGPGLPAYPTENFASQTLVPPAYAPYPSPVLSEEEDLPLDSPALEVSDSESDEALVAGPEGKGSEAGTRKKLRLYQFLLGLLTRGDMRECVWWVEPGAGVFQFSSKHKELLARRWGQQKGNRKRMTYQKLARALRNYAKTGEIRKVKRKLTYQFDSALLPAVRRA
Sequence of ELF1 (P32519 whole entry): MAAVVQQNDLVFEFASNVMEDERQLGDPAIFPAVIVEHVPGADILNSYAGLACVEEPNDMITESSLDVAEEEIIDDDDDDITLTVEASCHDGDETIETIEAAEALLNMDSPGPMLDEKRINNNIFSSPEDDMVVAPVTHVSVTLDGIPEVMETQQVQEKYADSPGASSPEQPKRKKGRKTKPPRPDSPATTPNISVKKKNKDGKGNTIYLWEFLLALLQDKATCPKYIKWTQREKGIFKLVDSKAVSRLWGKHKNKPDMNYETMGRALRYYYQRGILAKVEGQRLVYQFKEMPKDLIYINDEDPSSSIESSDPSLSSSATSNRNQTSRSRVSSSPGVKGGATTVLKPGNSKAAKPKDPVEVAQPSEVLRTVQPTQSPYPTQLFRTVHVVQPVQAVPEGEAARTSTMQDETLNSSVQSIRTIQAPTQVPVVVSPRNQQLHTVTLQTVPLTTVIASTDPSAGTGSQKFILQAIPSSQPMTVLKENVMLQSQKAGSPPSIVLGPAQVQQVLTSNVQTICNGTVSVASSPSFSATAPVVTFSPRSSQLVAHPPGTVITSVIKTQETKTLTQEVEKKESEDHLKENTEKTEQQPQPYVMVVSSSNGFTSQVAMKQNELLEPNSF
Sequence of ETV5 (P41161 whole entry): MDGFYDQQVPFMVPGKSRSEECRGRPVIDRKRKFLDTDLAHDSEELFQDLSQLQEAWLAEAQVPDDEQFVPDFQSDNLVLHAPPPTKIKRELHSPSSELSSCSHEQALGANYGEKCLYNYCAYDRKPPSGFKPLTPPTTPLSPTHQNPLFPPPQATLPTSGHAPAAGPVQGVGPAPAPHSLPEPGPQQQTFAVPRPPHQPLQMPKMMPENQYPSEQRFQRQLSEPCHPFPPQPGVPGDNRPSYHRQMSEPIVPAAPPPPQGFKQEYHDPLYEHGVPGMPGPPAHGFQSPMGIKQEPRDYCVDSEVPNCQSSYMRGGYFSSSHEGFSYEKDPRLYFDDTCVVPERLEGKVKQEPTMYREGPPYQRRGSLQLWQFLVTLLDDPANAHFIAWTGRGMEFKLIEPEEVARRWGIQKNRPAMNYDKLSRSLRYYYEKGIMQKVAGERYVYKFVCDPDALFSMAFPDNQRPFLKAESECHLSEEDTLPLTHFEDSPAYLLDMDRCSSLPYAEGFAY

As to CGATGC, the binding signal is 1.1 fold enrichment (6-mer frequency, TF over GST control) in the assay with ELK1; 1.19 fold enrichment (6-mer frequency, TF over GST control) in the assay with GABPA; 1.08 fold enrichment (6-mer frequency, TF over GST control) with ERG; 1.02 fold enrichment (6-mer frequency, TF over GST control) with ELF1; 1.09 fold enrichment (6-mer frequency, TF over GST control) with EHF; 1.06 fold enrichment (6-mer frequency, TF over GST control) in the assay with SPIB. Further, the binding signal was 1.07 fold enrichment (6-mer frequency, TF over GST control) in the assay with FEV; 1.11 fold enrichment (6-mer frequency, TF over GST control) in the assay with ETV5; 1.19 fold enrichment (6-mer frequency, TF over GST control) with ELF4.
